Compound activity deposited in PubChem by National Center for Advancing Translational Sciences (NCATS).
TGFb inhibitor: TGF-b pathway inhibition | HepG2 CAGA-GFP TGF-b/SMAD3 reporter, GFP fluorescence, 18 h; TGF-beta stimulated, 500 pg/mL final | 410,000 tested, 1.2% active | Potency, µM (titrated, usually from 46.1 µM), without a hit: top-dose activity, negative = inhibition, actives largely listed as inhibitors; note: % is set by controls: 0 for no effect and ±100 for the full control effect; nearly all actives have a fitted effect of over 65% in size
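TGF-beta reporter screen: HEPG2 CAGA-GFP, 1% FBS, 500 pg/mL TGF-beta final, 18 h; per-cell GFP summed per well; curves fitted and categorized by class.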
ATXN2 expr inh: reduces ATXN2 reporter expression in HEK-293 cells. HEK-293 ATXN2-luciferase reporter, luminescence, 24 h. Potency, µM (highest dose often 57 µM), for inactives: at the top dose activity change, negative = inhibition, actives largely listed as inhibitors. 360,000 tested, 0.72% active. AID 1745845; note: % is set by controls: 0 for no effect and ±100 for the full control effect; nearly all actives have a fitted effect of over 55% in size
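qHTS (up to 57 uM final) was run with 24 h compound exposure of reporter cells at 37 °C. Each well was multiplexed: SteadyGlo luminescence measured ATXN2-luciferase expression after a fluorogenic Gly-Phe-AFC viability readout (25 uM final).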
DT40 TDP1 no CPT: qHTS for Inhibitors of human tyrosyl-DNA phosphodiesterase 1 (TDP1): qHTS in cells in absence of CPT. DT40 Tdp1-/- hTDP1 cells, no CPT, ATP luminescence, 48 h. Potency, µM (top dose mostly 46.2 µM), for the others: at the top dose activity change, negative = growth inhibition, most hits filed as inhibitors. 420,000 tested, 15% active. AID 686978, 2013; note: % is set by controls: 0 for no effect and ±100 for the full control effect; nearly all actives have a fitted effect of over 55% in size
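No-CPT arm: Tdp1-/-;hTDP1 DT40 cells (400/well) plus compounds, incubated ≥48 hr at 37 °C. Readout CellTiter-Glo luminescence.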
ATXN viability: reduces viability in counter-screen for ATXN expression inhibitors; 400,000 tested, 0.49% active; S2 cells (HEK-293 line with an ATXN2-luciferase reporter) viability, CellTiter-Fluor protease fluorescence, 24 h; Potency, µM (highest dose often 56.7 µM), usual class: cytotoxic; note: nearly all actives have a fitted effect of over 40% in size
HepG2 viability: counter-screen for TGF-b inhibitors: cytotoxicity in HepG2 cells; 410,000 tested, 0.76% active; HepG2 CAGA-GFP viability, ATP luminescence, 18 h; AID 588856; Potency, µM (top dose mostly 46.1 µM), for the others: top-dose activity change, negative = cytotoxicity, actives largely listed as cytotoxic
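HepG2 CAGA-GFP cells (1000/well, DMEM with 1% FBS) received compound, then TGF-beta at 500 pg/mL final, and were incubated 18 hours at 37 degrees C. Viability was read by CellTiter-Glo luminescence. Media-only wells were set as complete cell-killing and DMSO as no toxicity.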
TDP1 cell CPT: DT40-hTDP1 cell growth loss with CPT | chicken DT40 Tdp1-/-;hTDP1 cells + 20 nM CPT, ATP luminescence, 48 h | Potency, µM (highest dose often 46.2 µM), for the others: at the top dose activity change, negative = growth inhibition, usual class: inhibitors | 420,000 tested, 12% active | AID 686979; note: % is set by controls: 0 for no effect and ±100 for the full control effect; nearly all actives have a fitted effect of over 55% in size
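Chicken DT40 Tdp1-/- cells stably complemented with human TDP1 were seeded at 400 cells/well in medium containing 20 nM camptothecin, exposed to pin-transferred compounds, and grown at 37 °C for at least 48 hr. Viability was read as ATP luminescence.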
Active calls of the source: *; i = inactive; ? = inconclusive; / = not tested or not shown; ! = not confirmed by another sample; [ ] = another dose, or the depositor's remark. Most compounds without a hit are left out; they make up all but 17% or so of the library. Calls come from the whole dose curve; as a rule, active = well fitted curve in the direction sought with a large enough effect; inconclusive = small, poorly fitted or top-dose-only effect, or another doubt; inactive = no such curve, though single readings can be large; an effect the other way counts as inactive or inconclusive. Potency is the fitted concentration of half-maximal effect.

SMILES	TGFb inhibitor	ATXN2 expr inh	DT40 TDP1 no CPT	ATXN viability	HepG2 viability	TDP1 cell CPT
CCc1ccccc1NC(=O)Cn1nc(N2CCN(c3ccccc3OC)CC2)ccc1=O	11.8%	-27.8%	13µM*	i	-12.0%	?
CCC1C(=O)NCCN1Cc1ccc2c(c1)CN(Cc1cccn1-c1ccc(Cl)cn1)CCO2 (centres undefined)	/	/	?	i	/	8.3%[9.04 µM]
CCOc1cc(NC(=S)Nc2ccccc2)c(OCC)cc1NC(=O)c1ccccc1	-18.2%	-7.8%	25.9µM*	i	-27.4%	18.4µM*
COc1ccc(-n2c(N)c(C(=O)NCC3CCCO3)sc2=S)cc1 (centres undefined)	-4.5%	1.8%	-5.6%	i	-15.5%	-13.0%
Cc1ccc(-c2c[n+](CC(=O)Nc3nc(-c4ccc(F)cc4)cs3)c3n2CCC3)cc1	?	-17.1%	10.3µM*	?	17.8µM*	11.6µM*
O=C(CSC1=Nc2ccccc2N=C(c2ccc(F)cc2)C1)Nc1cccc(C(F)(F)F)c1	?	-35.8%	23.1µM*	?	-35.3%	?
Cc1ccc(-c2nnc(Nc3ccc(Br)cc3)c3ccccc23)cc1S(=O)(=O)N1CCOCC1	?	0.7%	/	i	-44.2%	/
COc1ccc(OC)c(NC(=O)C2(C)CCN2C(=O)C2(c3ccccc3)CCCC2)c1 (centres undefined)	-11.6%	-14.2%	23.1µM*	?	-16.8%	?
Cc1ccc(C)c(OCC(O)CNC2CCCC2)c1 (centres undefined)	14.6%	/	?	i	-2.8%	-25.3%
CC1C(=O)N(Cc2cn(CCC3OCCCO3)nn2)CCS(=O)(=O)N1Cc1ccc(-c2ccc(F)cc2)cc1 (centres undefined)	-18.7%	?	18.4µM*	?	-13.8%	11.6µM*
Cc1cccc(NC(=O)C2CCN(c3nc(C)cc(C)n3)CC2)c1	-12.2%	-14.7%	?	i	-17.3%	?
Cc1ccc(NC(=O)C(c2ccc(Cl)cc2Cl)N2CCCC2)cc1 (centres undefined)	0.1%	-4.2%	14.6µM*	i	-1.9%	23.1µM*
NC(=S)c1cnn2c(-c3cccc(C(F)(F)F)c3)ccnc12	-10.2%	-11.1%	12.2%	i	-2.9%	-3.3%
Cc1ccc(N2CC(NC(=O)Cc3ccc(F)cc3)CC2=O)cc1 (centres undefined)	-3.2%	/	2.2%	/	3.2%	3.2%
CCC(=O)N1CCN(c2ccc(-n3c(=O)ccc4cnc5ccc(-c6cnc7ccccc7c6)cc5c43)cc2C(F)(F)F)CC1	/	3.0%	/	/	/	/
CCCn1nc(C(=O)Nc2nnc(CC)s2)c2ccccc2c1=O	-2.2%	-5.4%	2.5%	i	0.7%	46.8%
COCCn1c(N)c(N(Cc2ccccc2)C(=O)COc2ccc(F)cc2Cl)c(=O)[nH]c1=O	3.2%	11.3%	0.2%	i	2.0%	0.3%
O=C(NC1CCSc2ccccc21)c1cccc([N+](=O)[O-])c1 (centres undefined)	-7.2%	13.4%	-49.7%	i	-18.1%	?
CC(C)(C)OC(=O)[C@H](Cc1ccccc1)NC(=O)c1[nH]cnc1C(=O)N[C@@H](Cc1ccccc1)C(=O)OCc1ccccc1	?	2.9%	23.1µM*	?	-4.9%	16.4µM*
CCc1ccc(S(=O)(=O)N2CCN(c3ccc(Cl)c(Cl)c3)CC2)cc1	2.5%	-7.2%	/	i	-8.0%	/
CN(C)C(=O)c1ccc(-c2cc(N(C)Cc3ccco3)ncn2)cc1	/	/	-3.7%	/	/	-6.5%
COc1ccc(-c2ccc(C(=O)Nc3cccc(F)c3)c3occc23)c(C)c1	-2.8%	68.7%	?	i	-17.3%	?
O=C1CCN(Cc2ccccc2)C=C1c1ccc(Br)cc1	-15.0%	-7.0%	23.1µM*	i	-7.7%	18.4µM*
O=C(O)c1ccc2c(c1)C(=O)N(N1C(=O)c3ccccc3C1=O)C2=O	2.7%	2.5%	-17.3%	i	-15.6%	0.7%
C(=N\Nc1ccccn1)/c1ccc(N2CCOCC2)cc1	-7.8%	35.1%	16.4µM*	i	1.1%	23.1µM*
SMILES	TGFb inhibitor	ATXN2 expr inh	DT40 TDP1 no CPT	ATXN viability	HepG2 viability	TDP1 cell CPT
CCOc1ccccc1NC(=O)N1CCC(N2CCN(Cc3ccccc3)C(=O)C2=O)CC1	-23.4%	/	1.6%	/	-29.4%	-15.6%
COc1ccc(CN2CCCC(N3CCN(c4cccc(Cl)c4)CC3)C2)cc1OC (centres undefined)	-10.0%	/	23.1µM*	/	-66.3%	?
CC(C)(C)OC(=O)CN1C(=O)NC2(CCCc3ccccc32)C1=O (centres undefined)	0.0%	-1.1%	-15.3%	i	-16.6%	?
NC(Cc1ccc(Cl)cc1)c1csc(Nc2nccc(C(F)(F)F)n2)n1 (centres undefined)	?	?	?	i	-105.2%	?
O=C(NCC1CCCCC1)C1CCC(=O)N(CCc2cccc(F)c2)C1 (centres undefined)	-0.4%	9.1%	?	i	-12.8%	-11.2%
COc1ccc(CCNC(=O)/C=C/c2ccco2)cc1OC	-3.9%	-7.6%	-8.7%	i	10.2%	-7.5%
CC(=O)NC(CCc1ccc(Cl)c(Cl)c1)c1cccc(O)c(=O)c1 (centres undefined)	-18.6%	/	7.31µM*	i	-14.0%	23.1µM*
Cc1cc(N2CCN(c3ccccc3)CC2)nc(N)n1	-6.7%	-4.2%	-19.1%	i	-13.8%	-17.3%
NC(=S)N/N=C/c1ncc(C(F)(F)F)cc1Cl	4.47µM*	7.94µM*	0.517µM*	14.1µM*	-53.0%	0.411µM*
CCCC(=O)N1CC2(CCC)CN(C(=O)CCC)CC(CCC)(C1)C2=O	35.4%	-1.3%	-26.9%	i	-1.8%	-21.5%
CCOC(=O)c1ccc(N2CCN(c3cc(Cl)ccc3C)CC2)c(NC(=O)Nc2cccc(OC)c2)c1	18.8%	/	9.2µM*	/	1.9%	16.4µM*
Cc1c(C(=O)Nc2cc(S(=O)(=O)N3CCOCC3)ccc2N2CCN(C)CC2)oc2ccccc12	-2.2%	-11.5%	18.4µM*	i	-10.3%	?
O=[N+]([O-])c1ccccc1CN1CCN(c2ncccn2)CC1	0.6%	0.4%	?	i	-24.9%	-10.6%
Cc1ccc(O)c(C(=O)C=Cc2ccccc2)c1	0.0%	0.5%	20.6µM*	i	-94.0%	?
